Measurements reported in publication PMC4552634, “A New Set of Chemical Starting Points with Plasmodium falciparum Transmission-Blocking Potential for Antimalarial Drug Discovery” (PLoS ONE, 2015).
In all, about 13,000 compounds went through this assay and about 3,200 (25%) showed an effect of 50% or more. The list shows a part of the results.

Test system: P. falciparum stage V gametocytes
Parameters: BacTiter-Glo ATP luminescence viability of purified stage V gametocytes in 384-well plates, per cent inhibition versus DMSO
Settings: 48 h, 5 µM; inhibitor

Row | Structure (SMILES) | % Inhibition [%]
1 | COc1ccc(Br)cc1C1C2C(=O)N(c3ccc(Br)cc3)C(=O)C2C2(C(=O)O)CC(OCc3ccccc3)CN12 (stereo not drawn) [TCMDC-139264] | 14.59
2 | Cc1cccc(CNc2nc(C)cc(NCCC(=O)Nc3ccccc3)n2)c1 [TCMDC-134885] | 25.97
3 | Brc1cccc(Nc2nccc(Nc3ccc(Oc4ccccc4)cc3)n2)c1 [TCMDC-138559] | 9.5
4 | CC(CN1CCN(C)CC1)C(=O)Nc1cccc(-c2cccc(-c3nc4ccccc4[nH]3)c2)c1 (stereo not drawn) [TCMDC-137141] | 72.32
5 | Cc1cccc2c3c([nH]c12)C1(CCN(Cc2ccccc2)CC1)NC(C(=O)NCc1ccccc1)C3 (stereo not drawn) [TCMDC-141244] | -26.21
6 | COc1ccc2cc(-c3nc(-c4c(Cl)cccc4Cl)[nH]c3-c3ccnc(NCCCN4CCCCC4C)c3)ccc2c1 (stereo not drawn) [TCMDC-141247] | 95.77
7 | Cc1cc(-c2cccc(CNC3CCN(C)CC3)c2)ccc1S(=O)(=O)NCc1ccccc1 [TCMDC-132379] | 41.73
8 | CCOC(=O)c1c(CSc2ccccc2)oc2cc(CN(C)C)c(O)c(Cl)c12 [TCMDC-124095] | -76.05
9 | Cc1[nH]c2c(C)cccc2c1C1CCN(CCC2CCN(C(=O)/C=C/c3ccc(Cl)c(Cl)c3)CC2)CC1 [TCMDC-139803] | 38.01
10 | NC(=O)c1ccsc1NC(=O)CNC(c1ccccc1)c1ccccc1 [TCMDC-125458] | 2.042
11 | Cc1[nH]c(C)c(-c2ccc(-c3ccccc3Cl)nc2)c(=O)c1Br [TCMDC-136157] | 75.71
12 | CS(=O)(=O)Nc1ccc2[nH]cc(C3CCN(CCCCCNC(=O)/C=C/c4ccc(Cl)c(Cl)c4)CC3)c2c1 [TCMDC-139325] | -23.44
13 | NC(N)=NN=Cc1ccccc1OCc1ccccc1Cl [TCMDC-124250] | 59.45
14 | c1ccc(Oc2ccc(Nc3nncc4ccccc34)cc2)cc1 [TCMDC-137229] | 25.45
15 | O=C(Nc1ccc(Br)cc1)N(CCN1CCOCC1)CC(O)COCc1ccc(Cl)c(Cl)c1 (stereo not drawn) [TCMDC-141490] | 5.181
16 | CC(C)Cn1c(Sc2ccc(C#N)c([N+](=O)[O-])c2)nnc1-c1ccccc1 [TCMDC-141918] | 17.88
17 | O=C(Nc1cccc(-c2cccc(CN3CCCC3)c2)c1)c1cccc(Cl)c1 [TCMDC-132659] | 85.38
18 | CNC(=O)c1ccc2[nH]cc(C3CCN(CC4CCC(NC(=O)/C=C/c5ccc(Cl)c(Cl)c5)CC4)CC3)c2c1 (stereo not drawn) [TCMDC-139979] | 15.16
19 | CN(C)Cc1cccc(CNC(=O)c2sccc2OCc2ccc(Cl)cc2)c1 [TCMDC-133072] | 41.43
20 | CC(=O)N(C)c1cccc(C(=O)Nc2cccc(-c3cccc(-c4nc5ccc(C(F)(F)F)cc5[nH]4)c3)c2)c1 [TCMDC-137069] | 42.31
21 | Cn1c(NCc2cc(F)cc3c2OCOC3)nc2cc(Nc3ccnc(Nc4cccc(CS(C)(=O)=O)c4)n3)ccc21 [TCMDC-134151] | -2.358
22 | Cc1ccc(NC(=O)Nc2ccc(Cl)c(C(F)(F)F)c2)cc1-c1ccc(C(=O)Nc2ccncc2)cc1 [TCMDC-133700] | -87.03
23 | O=C(NCCc1ccccc1)[C@H](Cc1ccccc1)Nc1ccnc(NCC2CCCCC2)n1 [TCMDC-134711] | 29.07

Row | Structure (SMILES) | % Inhibition [%]
24 | COc1ccc(F)cc1-c1csc(N(c2ccc(F)cc2)C2CCNCC2)n1 [TCMDC-136652] | 68.19
25 | CC1CCc2c(C(=O)Nc3c(F)cc(F)cc3Br)csc2C1 (stereo not drawn) [TCMDC-125219] | 6.238
26 | Cc1cccc2[nH]c(-c3ccc(-c4ccc(NC(=O)C(C)CN(C)C)cc4)cc3)nc12 (stereo not drawn) [TCMDC-137105] | -73.49
27 | CCCC(C)Nc1nc(C)cc(N[C@@H](CC(C)C)C(=O)NCc2ccc(C)cc2)n1 (stereo partly drawn) [TCMDC-134897] | -16.22
28 | CN(C)CCOc1ccc2c(c1)CN(C)CC2c1ccccc1 (stereo not drawn) [TCMDC-131410] | 7.627
29 | COc1cccc(-c2cc(C(=O)NC3CCC(N4CCC(c5ccccc5C)CC4)CC3)[nH]n2)c1 (stereo not drawn) [TCMDC-133532] | 73.16
30 | O=C(Nc1ccc(Cn2nc(Cl)c(N3CCNCC3)cc2=O)cc1)Nc1ccc(-c2ccccc2)cc1 [TCMDC-141700] | -30.94
31 | O=C(Nc1ccccc1)N(Cc1ccccc1-c1cccc(CNCc2ccc3c(c2)OCO3)c1)C1CCN(Cc2ccccc2)CC1 [TCMDC-140582] | 47.74
32 | CCOC(=O)c1ccc(NC(=O)NCCCC2CCCN(CCCCCNC(=O)/C=C/c3ccc(Cl)c(Cl)c3)C2)cc1 (stereo not drawn) [TCMDC-139516] | 55.81
33 | O=c1cc(NCCCNCc2cccc(OC(F)(F)F)c2)[nH]c2ccccc12 [TCMDC-139418] | 80.26
34 | CN(C)c1ccc2c(c1)Sc1cc(N(C)C)ccc1N2C(=O)c1cccc(C(=O)O)c1 [TCMDC-124169] | 30.57
35 | O=C(Nc1cccc(CN2CCCN(Cc3cccc(O)c3)CC2)c1)c1cc2ccccc2s1 [TCMDC-141875] | -26.68
36 | COc1cccc(Nc2nc(Nc3cccc(C#N)c3)cc(-c3ccncc3)n2)c1 [TCMDC-133447] | 6.387
37 | CN(C)CCN(Cc1ccccc1-c1ccc(CNCCc2ccccc2)cc1)C(=O)c1ccccc1 [TCMDC-140532] | 112.9
38 | COc1cc(NC(=O)C(c2ccc(Cl)cc2)C(C)C)cc(OC)c1OC (stereo not drawn) [TCMDC-125118] | 82.24
39 | Cn1c(NC2=NC3(c4ccccn4)N=C(Nc4nc5ccccc5n4C)NC3(c3ccccn3)N2)nc2ccccc21 (stereo not drawn) [TCMDC-139096] | 50.49
40 | O=C(NC1CC1)c1ccc(Nc2nccc(-c3c(-c4cccc(NC(=O)c5c(F)cccc5F)c4)nn4ccccc34)n2)cc1 [TCMDC-136002] | -35.37
41 | COc1cc(F)c2ncc(Cl)c(CCN3CCC(NCc4ccc5c(c4)OCCO5)CC3)c2c1 [TCMDC-135624] | 2.949
42 | CCOc1cc(C(C)C)ccc1N1CCN(CCCCNC(=O)c2ccc(NC(=O)c3ccc(Cl)cc3)cc2)CC1 [TCMDC-138519] | -10.71
43 | CC(C)CCNC(=O)c1cc(C(=O)c2cc(F)ccc2O)cn(CCC(C)C)c1=O [TCMDC-124499] | 0.8137
44 | CNC(=O)c1cnc(Nc2ccc(N3CCOCC3)cc2)nc1Nc1cccc(O)c1 [TCMDC-141385] | -8.649
45 | CC1(C)N=C(N)N=C(N)N1OCc1cc2ccccc2cc1CON1C(N)=NC(N)=NC1(C)C [TCMDC-131627] | 15.22
